The record followed here is PubChem BioAssay (Tox21).

SMILES strings stand for the structures. Results filed as inconclusive are left out. Activity calls are given as the source filed them. Calls follow the shape of the dose curve; as a rule, active = well fitted cell-killing curve with a large enough effect in the repeat runs; inconclusive = weak or mixed curves, or effect the other way; inactive = flat fitted curve, though single readings scatter.
% is scaled to controls: 0 for no effect and ±100 for the full control effect.

A short description of the experiment: qHTS RealTime-Glo MT Cell Viability Assay in HEK293 cells - 24 hour (AID 1224886). Also: top concentration of the series differs between compounds; nearly all actives have a fitted effect of over 50% in size. As to conditions: RealTime-Glo luminescence; series mostly up to 76.8 µM; activity change, negative = cytotoxicity: at the top concentration. An excerpt:
National Center for Advancing Translational Sciences [NCATS]
NIH Chemical Genomics Center [NCGC]
U.S. Environmental Protection Agency [EPA]
National Institutes of Environmental Health Sciences [NIEHS]
National Toxicology Program [NTP]
U.S. Food and Drug Administration [FDA]
Measure of cell viability is critical in the cell-base assay. Analysis of cell viability is necessary for the characterization of cell responses to cytotoxic drugs and environmental stress. A RealTime-Glo MT Cell Viability Assay to monitor cell viability in real time of continues cell culture during 40 hours of compound treatment was used to screen Tox21 10K library compounds in Hek293 cells. The RealTime-Glo MT Cell Viability Assay is a nonlytic, homogeneous, bioluminescent method to measure cell viability in real time using a simple, plate-based method. The assay involves adding NanoLuc luciferase and a cell-permeant prosubstrate to cells in culture. Viable cells reduce the proprietary prosubstrate to generate a substrate for NanoLuc luciferase. This substrate diffuses from cells into the surrounding culture medium, where it is rapidly used by the NanoLuc Enzyme to produce a luminescent signal. The signal correlates with the number of viable cells, making the assay well suited for cytotoxicity studies.
Tox21 Assay Protocol Summary:
The mixture of Hek293 cell suspension and reagents were dispensed at 600cells/6 ul/well in 1536-well tissue culture treated black solid bottom plates using a Multidrop dispenser. After the assay plates were incubated at a 37 C/5% CO2 incubator for 5 hours, 23 nL of compounds dissolved in DMSO, positive and negative controls was transferred to the assay plate by a pintool work station. The plates were incubated at 37 C for 40 hours. The luminescence intensity were measured at 0h, 8h, 16h, 24h, 32h and 40h time points using ViewLux plate reader during compound treatment.
For the compound `CN1[C@@H]2CC[C@H]1CC(OC(=O)C(O)c1ccccc1)C2` (stereo not given in full), the “activity change, negative = cytotoxicity” value was 1.75% [at 35.3 µM] (inactive).
Under `CC[C@H]1OC(=O)[C@H](C)[C@@H](O[C@H]2C[C@@](C)(OC)[C@@H](O)[C@H](C)O2)[C@H](C)[C@@H](O[C@@H]2O[C@H](C)C[C@H](N(C)C)[C@H]2O)[C@](C)(OC)C[C@@H](C)C(=O)[C@H](C)[C@@H](O)[C@]1(C)O` stands -21% (inactive); under `CO[C@@]1(NC(=O)C(C(=O)O)c2ccc(O)cc2)C(=O)N2C(C(=O)O)=C(CSc3nnnn3C)CO[C@@H]21` (stereo not given in full), 4.65% [at 35.3 µM] (inactive); under `O=S(=O)(O)c1cc(O)c(O)c(S(=O)(=O)O)c1`, 0.106% (inactive).
The value for `CC(C)(N)C#N` was 0.439% (inactive).
For `CC(C)(CCC(=O)O)C(=O)O`, the “activity change, negative = cytotoxicity” value was 0.586% (inactive).
Under `CN1C(C)(C)CC(O)CC1(C)C` stands 3.3% (inactive); under `CC(=O)Oc1cccc(C)c1`, 4.07% [at 35.3 µM] (inactive).
For the compound `COc1cc(C(=O)OC(COCCC(C)C)CN2CCOCC2)cc(OC)c1OC` (stereo not given), the “activity change, negative = cytotoxicity” value was -13.5% [at 35.3 µM] (inactive).
In the case of `Cc1ccccc1N=C(N)N=C(N)N`, the “activity change, negative = cytotoxicity” value was -1.32% (inactive).
Under `Nc1c2c(nc3c1CCC3)CCCC2` stands 1.42% [at 35.3 µM] (inactive); under `CCCC[N+](C)(CCCC)CCCC`, -4.12% (inactive); under `CCCCCCCCCCCCCCCCCCO`, -1.42% [at 35.3 µM] (inactive).
The value for `CCOC(=O)C(=O)CCCCCCl` was 3.08% [at 35.3 µM] (inactive); that for `C[C@H]1C[C@H]2[C@@H]3CCC4=CC(=O)C=C[C@]4(C)[C@H]3C(=O)C[C@]2(C)[C@@]1(O)C(=O)CO` was 3.52% [at 35.3 µM] (inactive); that for `C=C(C)C(=O)OCC(O)CO` (stereo not given) was 3.96% [at 35.3 µM] (inactive).
The value for `CCCCOCCOC(=O)CCCCCCCCC(=O)OCCOCCCC` was 1.43% (inactive).
Regarding `C=CCCC(=O)O`, the “activity change, negative = cytotoxicity” value was 4.57% (inactive).
Under `CCOCC(C)O` (stereo not given) stands 2.46% (inactive).
As for `CCOC(=O)c1ccccc1`, the “activity change, negative = cytotoxicity” value was 1.16% (inactive).
`CC(C)(C)C(=O)c1ccccc1`: the “activity change, negative = cytotoxicity” value is 0.81% (inactive).
Turning to `c1ccc2sc(SN3CCOCC3)nc2c1`, the “activity change, negative = cytotoxicity” value is 0.274% [at 35.3 µM] (inactive).
The value for `CNC(=O)Nc1ccc(Cl)c(Cl)c1` was -21.3% (inactive); that for `Nc1ccn([C@@H]2O[C@H](CO)[C@@H](O)C2O)c(=O)n1` (stereo not given in full) was 13.9% (inactive); that for `Cc1cccc(C)c1NC(=O)CC12CCCN1CCC2` was 0.639% [at 35.3 µM] (inactive).
`CCCCCCCCCCCCCCC(=O)O`: the “activity change, negative = cytotoxicity” value was 19.3% (inactive).
For `C[N+](C)(C)CCCCCCCCCC[N+](C)(C)C`, the “activity change, negative = cytotoxicity” value is 7.43% [at 35.3 µM] (inactive).
Turning to `CC(C)CC(C)(N)C#N` (stereo not given), the “activity change, negative = cytotoxicity” value is 3.07% (inactive).
The value for `CO/N=C(\C(=O)N[C@@H]1C(=O)N2C(C(=O)O)=C(CSc3nc(=O)c(O)nn3C)CS[C@H]12)c1csc(N)n1` was 5.63% [at 35.3 µM] (inactive); that for `C1CCC2(CCCCO2)OC1` was -7.63% (inactive); that for `CC[N+](C)(CC)CCOC(=O)C1c2ccccc2Oc2ccccc21` was 3.51% [at 35.3 µM] (inactive).
In the case of `CC1=CCC(O)(C(C)C)CC1` (stereo not given), the “activity change, negative = cytotoxicity” value is 1.8% (inactive).
Under `CC(C)(C)OC(=O)c1cccc(N)c1` stands -12.7% (inactive); under `CC(C)c1ccc2ncccc2c1`, 0.98% (inactive); under `NC(=O)Cc1cccc2ccccc12`, 0.421% (inactive).
In the case of `FB(F)F`, the “activity change, negative = cytotoxicity” value was -3.56% (inactive).
Take `CCCCCCCCN1CCCC1=O`: the “activity change, negative = cytotoxicity” value was -13% (inactive).
Under `COc1cc(C(=O)NCc2ccc(OCCN(C)C)cc2)cc(OC)c1OC` stands -20.8% [at 35.3 µM] (inactive); under `CC(C)(C)C(=O)Oc1ccc(S(=O)(=O)Nc2ccccc2C(=O)NCC(=O)O)cc1`, 6.82% [at 35.3 µM] (inactive).
Under `N[C@H](C(=O)O)[C@@H](O)c1ccc(O)c(O)c1` stands 3.69% [at 35.3 µM] (inactive).
